This is part of a sample that, as a whole, favours compounds with a hit. Of some 83,000 tested, about 20% had one in any assay.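 Single-concentration screen, 48 h exposure, 96-well plates. Endpoint: percent growth. Below 10 = active.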 Values without a mark were called inactive. Active and inactive are the calls of the source.

Test systems include NCI-H23 lung; NCI-H226 lung; NCI-H322M lung; HOP-62 NSCLC; NCI-H460 lung; HOP-92 NSCLC; NCI-H522 lung; A549/ATCC NSCLC; 786-0 renal; COLO 205 colon; DU-145 prostate; K-562 leukemia; MALME-3M melanoma; MDA-MB-231 breast; RXF 393 renal; SF-268 CNS; SF-295 CNS; UACC-257 melanoma; M14 melanoma; SF-539 CNS.
What all share (assay): NCI-60 one-dose screen, 48 h (100 = growth as untreated, 0 = no growth, -100 = all killed)
Holding throughout (conditions): 10 µM unless noted

Turning to `N#C[Se]Cc1cc(-c2ccccc2)n(-c2ccc(S(N)(=O)=O)cc2)n1`, the growth in the experiment on NCI-H23 lung is -18% (active); with NCI-H226 lung, -29.1% (active); in the experiment on NCI-H322M lung it was -5.66% (active); with HOP-62 NSCLC it was -87.3% (active); in the experiment with NCI-H460 lung it was -56.8% (active); in the experiment with HOP-92 NSCLC it was -61.3% (active). For the same molecule, the growth in the experiment with NCI-H522 lung was -7.38% (active); in the experiment on A549/ATCC NSCLC, -33.1% (active); with 786-0 renal it was -24.7% (active); in the experiment with COLO 205 colon, -83.4% (active); with DU-145 prostate it was -85.6% (active); in the experiment on K-562 leukemia, 4.33% (active). In addition, the growth in the experiment on MALME-3M melanoma was -47% (active); with MDA-MB-231 breast it was -68.3% (active); with RXF 393 renal, -3.45% (active); with SF-268 CNS, -59.8% (active); in the experiment with SF-295 CNS, -55.8% (active); in the experiment on UACC-257 melanoma, -70.2% (active). Also, the growth in the experiment on M14 melanoma is -62.2% (active).
Take `COc1cc2c(cc1OCc1ccccc1)C(CC(C)C)=[N+](C)CC2`: the growth with NCI-H23 lung was 56.4%; with NCI-H226 lung, 81.2%; in the experiment on NCI-H322M lung, 97.8%; in the experiment on HOP-62 NSCLC, 88.2%; in the experiment with NCI-H460 lung it was 92.1%; in the experiment with HOP-92 NSCLC it was 77.7%. The growth with NCI-H522 lung was 66.3%; with A549/ATCC NSCLC, 61%; in the experiment with 786-0 renal, 95.6%; in the experiment on COLO 205 colon, 56.9%; in the experiment on DU-145 prostate, 93.6%; in the experiment with K-562 leukemia, 67.2%. Further, the growth in the experiment on MALME-3M melanoma is 85%; in the experiment with MDA-MB-231 breast, 93%; with RXF 393 renal it was 93.9%; in the experiment on SF-268 CNS, 67.5%; in the experiment on SF-295 CNS it was 68.2%; with SF-539 CNS, 76.7%. Further, the growth was 50% with UACC-257 melanoma and 99.1% in the experiment with M14 melanoma.
As to `C=CCCCN=C=S`, the growth with NCI-H23 lung is 82%; in the experiment on NCI-H226 lung it was 94.9%; in the experiment on NCI-H322M lung it was 80.7%; with HOP-62 NSCLC it was 76.1%; with NCI-H460 lung, 47.9%; in the experiment on HOP-92 NSCLC, 92%. Besides, the growth in the experiment with NCI-H522 lung was 38%; with A549/ATCC NSCLC, 75.2%; with 786-0 renal it was 93.4%; in the experiment with COLO 205 colon, 91.2%; in the experiment with DU-145 prostate, 60.5%; in the experiment on K-562 leukemia, 59.8%. Moreover, the growth was 76.7% in the experiment on MALME-3M melanoma; 68.3% in the experiment with MDA-MB-231 breast; 80% in the experiment with RXF 393 renal; 77.4% in the experiment with SF-268 CNS; 92.4% in the experiment on SF-295 CNS; 62.5% in the experiment on UACC-257 melanoma. Moreover, the growth with M14 melanoma is 60.9%.
For the molecule `CC1=C(CCCNS(C)(=O)=O)C2=C(C)C3(CC3)[C@@](C)(O)C(=O)C2=C1`, the growth was -35.1% (active) in the experiment with NCI-H23 lung; -44% (active) in the experiment on NCI-H226 lung; -3.8% (active) with NCI-H322M lung; -20.5% (active) with HOP-62 NSCLC; 1% (active) in the experiment on NCI-H460 lung; -25.7% (active) in the experiment on HOP-92 NSCLC. Also, the growth with NCI-H522 lung is 6.89% (active); in the experiment with A549/ATCC NSCLC, 2.7% (active); in the experiment with 786-0 renal it was -17.6% (active); in the experiment on COLO 205 colon, -61% (active); with DU-145 prostate, 4.13% (active); in the experiment with K-562 leukemia it was 106%. For the same molecule, the growth in the experiment with MALME-3M melanoma was -63.1% (active); with MDA-MB-231 breast, -3.41% (active); with RXF 393 renal, -75.6% (active); in the experiment on SF-268 CNS, 8.41% (active); in the experiment with SF-295 CNS, 2.69% (active); with SF-539 CNS it was -38.6% (active). In the experiment with M14 melanoma, the growth is -51.3% (active).
For the molecule `COc1ccc(C(=O)c2sc3nc4c(cc3c2N)N2CCC4CC2)cc1OC`, the growth in the experiment on NCI-H23 lung is 92.5%; in the experiment on NCI-H226 lung it was 65.2%; in the experiment with NCI-H322M lung, 107%; in the experiment with HOP-62 NSCLC, 72.9%; in the experiment on NCI-H460 lung, 103%; in the experiment with HOP-92 NSCLC, 6.56% (active). Besides, the growth is 82.4% with NCI-H522 lung; 94.8% in the experiment with A549/ATCC NSCLC; 90.9% with 786-0 renal; 97.1% in the experiment on COLO 205 colon; 103% with DU-145 prostate; 73.3% with K-562 leukemia. Moreover, the growth is 93% in the experiment on MALME-3M melanoma; 66.9% in the experiment on MDA-MB-231 breast; 85.6% in the experiment on RXF 393 renal; 105% in the experiment with SF-268 CNS; 88.9% in the experiment on SF-295 CNS; 111% in the experiment with UACC-257 melanoma. In the experiment with M14 melanoma, the growth was 109%.
Consider `O=C1CN=C(c2ccc(Cl)cc2)c2sccc2N1`, for which the growth with NCI-H23 lung was 98%; with NCI-H226 lung, 93.6%; in the experiment with NCI-H322M lung, 91.2%; with HOP-62 NSCLC, 106%; in the experiment on NCI-H460 lung, 108%; with HOP-92 NSCLC it was 97.4%. In addition, the growth in the experiment on NCI-H522 lung was 82.5%; in the experiment on A549/ATCC NSCLC it was 101%; with 786-0 renal it was 103%; with COLO 205 colon it was 123%; in the experiment with DU-145 prostate it was 109%; in the experiment on K-562 leukemia it was 88.1%. Besides, the growth with MALME-3M melanoma is 97.4%; in the experiment on MDA-MB-231 breast, 100%; with RXF 393 renal, 100%; in the experiment with SF-268 CNS, 106%; in the experiment with SF-295 CNS it was 96.5%; in the experiment on SF-539 CNS, 93.4%. The growth was 119% in the experiment with UACC-257 melanoma and 110% in the experiment on M14 melanoma.
For `COc1cc2c(cc1OCCCCn1c(-c3cccs3)nc3ccccc31)N=C[C@@H]1CCCN1C2=O`, the growth with NCI-H23 lung was -37.9% (active); with NCI-H226 lung, -34.7% (active); with NCI-H322M lung, -30.5% (active); with HOP-62 NSCLC it was 17.7%; in the experiment with NCI-H460 lung, -4.31% (active); in the experiment on HOP-92 NSCLC, -64.6% (active). For the same molecule, the growth in the experiment with NCI-H522 lung is -27.4% (active); with A549/ATCC NSCLC it was -7.19% (active); in the experiment with 786-0 renal, 1.78% (active); in the experiment with COLO 205 colon, -73.5% (active); in the experiment with DU-145 prostate, 10.7%; in the experiment with K-562 leukemia, -26.7% (active). For the same molecule, the growth was -77% (active) in the experiment on MALME-3M melanoma; -18.6% (active) with MDA-MB-231 breast; -60.4% (active) in the experiment with RXF 393 renal; -7.58% (active) in the experiment on SF-268 CNS; -8% (active) with SF-295 CNS; -25.3% (active) in the experiment on SF-539 CNS. For the same molecule, the growth in the experiment on M14 melanoma was -46.2% (active).
Regarding `COC1OC(CO)C(O)C(O)[CH]1[Hg][O]C(C)=O` (centres undefined), the growth in the experiment on NCI-H23 lung was 94.2%; in the experiment on NCI-H226 lung, 100%; with NCI-H322M lung, 91.7%; in the experiment on HOP-62 NSCLC it was 102%; with NCI-H460 lung, 94.9%; in the experiment on HOP-92 NSCLC, 123%. Further, the growth in the experiment with NCI-H522 lung is -42.7% (active); with A549/ATCC NSCLC, 94.9%; in the experiment on 786-0 renal it was 106%; in the experiment with COLO 205 colon, 98%; in the experiment with DU-145 prostate, 96.3%; in the experiment with K-562 leukemia, 27.3%. Further, the growth in the experiment with MALME-3M melanoma is 76.4%; with MDA-MB-231 breast it was 81.9%; in the experiment with RXF 393 renal, 110%; in the experiment with SF-268 CNS, 97.6%; with SF-295 CNS it was 102%; with SF-539 CNS, 106%. Moreover, the growth in the experiment with M14 melanoma is 93.7%.

The values above are taken from PubChem BioAssay (NCI).
